Results as given in PubChem BioAssay AID1159580 (chemical genetic matrix, 2015).
About 2,000 (36%) of roughly 5,500 compounds were called active. Inconclusive results (about 18%) are left out. Cut-off read from the data, not from the text of the source: active = normalized growth mostly below about 0.91 (no sharp cut-off); inconclusive = no clear call, values can overlap the other calls; inactive = mostly above about 0.92. This is one part of the list.

Assay: chemical genetic growth profiling, strain panel (AID 1159580);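 note: tested at 20 µM; growth read once vehicle control cultures reached saturation at 30 °C; 1 = growth at the plate median or of vehicle wells; lower values mean less growth of the strain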
Conditions: S. cerevisiae deletion strains, growth OD

Measured: normalized growth

CC(=O)c1ccc2c(c1)N(CCCN(C)C)c1ccccc1S2
inactive: locus YAL021C, strain ccr4, hits give low values 0.962 | locus YAL026C, strain drs2, hits give low values 0.981 | locus YAL030W, strain snc1, hits give low values 1 | locus YBL061C, strain skt5, hits give low values 0.992 | locus YBR009C, strain hhf1, hits give low values 1 | locus YBR023C, strain chs3, hits give low values 1.01 | locus YBR171W, strain sec66, hits give low values 0.988 | locus YBR231C, strain swc5, hits give low values 0.994 | locus YBR279W, strain paf1, hits give low values 0.988 | locus YCL011C, strain gbp2, hits give low values 0.976 | locus YCL016C, strain dcc1, hits give low values 0.995 | locus YCL061C, strain MRC1, hits give low values 0.983 | locus YCL069W, strain vba3, hits give low values 0.988 | locus YCR088W, strain abp1, hits give low values 0.978 | locus YDL005C, strain med2, hits give low values 0.989 | locus YDL040C, strain nat1, hits give low values 0.99 | locus YDR001C, strain nth1, hits give low values 0.983 | locus YDR069C, strain doa4, hits give low values 0.99 | locus YDR137W, strain rgp1, hits give low values 1.09 | locus YDR159W, strain sac3, hits give low values 1.01 | locus YDR195W, strain ref2 1 | locus YDR297W, strain sur2, hits give low values 0.984 | locus YDR334W, strain swr1, hits give low values 0.959 | locus YDR335W, strain msn5, hits give low values 0.968 | locus YDR392W, strain spt3, hits give low values 0.994 | locus YEL003W, strain gim4, hits give low values 0.986 | locus YEL037C, strain rad23, hits give low values 0.939 | locus YEL061C, strain CIN8 (second series), hits give low values 0.984 | locus YER015W, strain faa2, hits give low values 0.98 | locus YER016W, strain bim1, hits give low values 0.989 | locus YER111C, strain swi4, hits give low values 0.994 | locus YER155C, strain BEM2 (second series), hits give low values 0.995 | locus YFR010W, strain ubp6, hits give low values 0.974 | locus YGL167C, strain pmr1, hits give low values 0.987 | locus YGL173C, strain kem1, hits give low values 0.973 | locus YGL227W, strain vid30, hits give low values 0.991 | locus YGL240W, strain doc1, hits give low values 1 | locus YGL253W, strain hxk2, hits give low values 0.993 | locus YHR013C, strain ard1, hits give low values 0.947 | locus YHR027C, strain rpn1, hits give low values 0.986 | locus YHR030C, strain SLT2, hits give low values 0.966 | locus YHR079C, strain IRE1, hits give low values 0.963 | locus YHR142W, strain chs7, hits give low values 0.943 | locus YJL092W, strain hpr5, hits give low values 0.934 | locus YJL095W, strain BCK1 (second series), hits give low values 1 | locus YJL095W, strain BCK1, hits give low values 1 | locus YJL115W, strain asf1, hits give low values 0.974 | locus YJL129C, strain trk1, hits give low values 0.981 | locus YJL154C, strain vps35, hits give low values 0.987 | locus YJL164C, strain tpk1, hits give low values 0.99 | locus YJL166W, strain qcr8, hits give low values 0.997 | locus YJL187C, strain SWE1, hits give low values 0.998 | locus YJR066W, strain TOR1, hits give low values 0.923 | locus YKL160W, strain elf1, hits give low values 0.976 | locus YKR026C, strain gcn3, hits give low values 0.979 | locus YKR091W, strain srl3, hits give low values 0.992 | locus YLL001W, strain dnm1, hits give low values 0.973 | locus YLL026W, hits give low values 0.996 | locus YLL041C, strain sdh2, hits give low values 0.98 | locus YLR027C, strain aat2, hits give low values 0.995 | locus YLR113W, strain HOG1, hits give low values 0.995 | locus YLR221C, strain rsa3, hits give low values 0.979 | locus YLR258W, strain gsy2, hits give low values 0.995 | locus YLR262C, strain YPT6 (second series), hits give low values 1.06 | locus YLR320W, strain mms22, hits give low values 1.01 | locus YLR342W, strain FKS1, hits give low values 0.99 | locus YLR357W, strain rsc2, hits give low values 1.01 | locus YLR370C, strain arc18, hits give low values 0.984 | locus YLR384C, strain iki3, hits give low values 0.987 | locus YML120C, strain ndi1, hits give low values 0.969 | locus YMR058W, strain fet3, hits give low values 0.967 | locus YMR125W, strain sto1, hits give low values 1.02 | locus YMR129W, hits give low values 0.991 | locus YMR205C, strain PFK2, hits give low values 1.02 | locus YMR231W, strain pep5, hits give low values 0.996 | locus YNL071W, strain lat1, hits give low values 0.995 | locus YNL183C, strain NPR1, hits give low values 0.947 | locus YNL209W, strain ssb2, hits give low values 0.99 | locus YNL248C, strain rpa49, hits give low values 0.956 | locus YNL322C, strain KRE1 (second series), hits give low values 0.987 | locus YNR049C, strain mso1, hits give low values 0.989 | locus YOR001W, strain rrp6, hits give low values 0.975 | locus YOR070C, strain gyp1, hits give low values 0.992 | locus YOR080W, strain dia2, hits give low values 0.983 | locus YOR083W, strain WHI5, hits give low values 0.971 | locus YOR106W, strain vam3, hits give low values 0.972 | locus YOR231W, strain MKK1, hits give low values 0.972 | locus YOR265W, strain rbl2, hits give low values 0.995 | locus YOR270C, strain vph1, hits give low values 0.958 | locus YOR290C, strain snf2, hits give low values 1.02 | locus YPL051W, strain arl3, hits give low values 0.994 | locus YPL078C, strain atp4, hits give low values 1 | locus YPL106C, strain sse1, hits give low values 0.973 | locus YPL240C, strain hsp82, hits give low values 0.997 | locus YPL256C, strain CLN2, hits give low values 0.954
